Source: PubChem BioAssay AID651813 (National Center for Advancing Translational Sciences (NCATS), 2012)
The campaign covered roughly 2,100 compounds. About 1,100 (52%) were called active. Not shown: some 27% with an inconclusive outcome. The set was probably picked from earlier hits. The list shows a part of the results. Values without a mark were called inactive. Calls follow the shape of the dose curve; as a rule, active = well fitted inhibition curve with a large enough effect; inconclusive = small, poorly fitted or top-dose-only effect; inactive = no such curve, though single readings can be large or run the other way.

Target: DNA dC->dU-editing enzyme APOBEC-3G (Homo sapiens) (UniProt Q9HC16)
Sequence (Q9HC16 whole entry, looked up): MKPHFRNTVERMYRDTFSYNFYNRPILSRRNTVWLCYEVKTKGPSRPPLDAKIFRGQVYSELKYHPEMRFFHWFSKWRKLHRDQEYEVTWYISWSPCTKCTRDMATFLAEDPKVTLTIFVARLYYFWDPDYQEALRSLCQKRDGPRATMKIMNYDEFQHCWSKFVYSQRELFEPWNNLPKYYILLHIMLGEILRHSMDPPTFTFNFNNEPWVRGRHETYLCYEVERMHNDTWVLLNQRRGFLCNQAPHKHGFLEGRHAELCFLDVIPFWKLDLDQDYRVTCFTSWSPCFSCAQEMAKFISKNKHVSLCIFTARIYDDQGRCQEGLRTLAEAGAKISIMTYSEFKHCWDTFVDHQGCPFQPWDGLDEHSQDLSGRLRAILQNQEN
Experiment: qHTS for inhibitors of Vif-A3G interactions: Cherry picks counterscreen;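 also: hits raise yellow fluorescence by blocking Vif-driven A3G-eYFP degradation; nearly all actives have a fitted effect of over 70% in size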;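 as to max response: max response given as percent of control signal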
Settings: HeLa A3G-eYFP + Vif (tagged APOBEC3G with the HIV-1 protein that degrades it), eYFP fluorescence, 24 h
Method in brief: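 HeLa cells stably expressing A3G-eYFP and Vif were treated for 24 h at 37 deg C with compounds at several concentrations; yellow fluorescence (Ex 488 nm, Em 500-530 nm) read by Acumen Explorer, MG132 as positive control.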
Potency is read from the fitted curve at half-maximal effect.

`COCCOC(=O)c1[nH]c2c(c1C)C(=O)CC(c1ccccc1)C2` (stereo not given) was tested. Which Potency did it give?
The Potency was 0.994 µM (active).

With `COc1ccc2ccccc2c1C1NC(=O)c2ccccc2N1` (stereo not given) as the molecule, how does the Potency read?
Its Potency is 4.98 µM (active).

Which Potency does the source give for `N#C/C(=C\c1ccc(N2CCOCC2)o1)C(=O)NCCc1ccccc1` here?
Its Potency is 3.26 µM (active).

`COc1cc(C2Nc3ccc4ncccc4c3C3=C2C(=O)CCC3)ccc1O` (stereo not given) was tested. Which Potency did it give?
The Potency was 14 µM (active).

`Cc1cc(C)c2nccc(/C=C/c3ccc(N(C)C)cc3)c2c1` was tested. Which Potency did it give?
The Potency was 11.6 µM (active).

With `CN(C)c1ccc2nc3c(=O)[nH]c(=O)nc-3n(CC(O)C(O)C(O)CO)c2c1` (stereo not given) as the molecule, how does the max response read?
Its max response is 0.486%.

How did the max response turn out when `CCOC(=O)c1ccc(NC(=S)Nc2cccc(C)n2)cc1` was run?
Its max response is -9.19%.

How did the Potency turn out when `Nc1c(C(=O)Nc2ccc(F)cc2)sc2nc(-c3cccs3)cc(C(F)(F)F)c12` was run?
The Potency was 0.82 µM (active).

How did the Potency turn out when `O=c1c(Cl)c2oc3ccccc3nc-2c2ccccc12` was run?
The Potency was 10.3 µM (active).

How did the Potency turn out when `N=c1n(CC(=O)c2ccc([N+](=O)[O-])cc2)c2ccccc2n1Cc1ccccc1` was run?
Its Potency is 20.6 µM (active).

Which Potency does the source give for `COc1ccc(-c2ccc3c(c2)S(=O)(=O)c2cccc(C(=O)NCc4cccc(OC(F)(F)F)c4)c2C3=O)cc1OC` here?
Its Potency is 3.26 µM (active).

How did the Potency turn out when `COc1ccc(N(C)S(=O)(=O)c2cccc3cccnc23)c(OC)c1` was run?
Its Potency is 14 µM (active).

`Cc1ccc(NC(=O)/C=C/c2ccc([N+](=O)[O-])s2)c(C)c1` was tested. Which Potency did it give?
Its Potency is 10.3 µM (active).

How did the Potency turn out when `Oc1ccc(C2=NNC(=NCc3ccc4c(c3)OCO4)SC2)c(O)c1` was run?
Its Potency is 7.9 µM (active).

With `O=C1N/C(=C\c2ccccc2)c2ccccc21` as the molecule, how does the Potency read?
Its Potency is 0.994 µM (active).

With `CCOC(=O)c1[nH]c(C)c(C(=O)Nc2ccccc2C)c1C` as the molecule, how does the Potency read?
The Potency was 6.27 µM (active).

With `COc1cc(/C=C(\C#N)c2nc3ccccc3[nH]2)ccc1O` as the molecule, how does the Potency read?
Its Potency is 2.31 µM (active).

With `COc1ccc(C2CC(c3ccncc3)=NN2c2ccc(S(N)(=O)=O)cc2)cc1` (stereo not given) as the molecule, how does the Potency read?
The Potency was 5.17 µM (active).

With `CCN(CC)C(=O)Cn1c(C)c(/C=C/c2cc[n+](C)cc2)c2ccccc21` as the molecule, how does the Potency read?
The Potency was 15.8 µM (active).

How did the Potency turn out when `CCOC(=O)Cn1c(=O)c(-c2cc(Br)ccc2N)nc2ccccc21` was run?
Its Potency is 8.2 µM (active).

`CCOc1ccc(S(=O)(=O)Nc2cc3c(C(=O)OC)c(COC)oc3c3ccccc23)cc1` was tested. Which Potency did it give?
Its Potency is 0.461 µM (active).

With `CC1CC(=O)C2=C(C1)OC(N)=C(C#N)C2c1coc2ccccc2c1=O` (stereo not given) as the molecule, how does the max response read?
The max response was -19.2%.

With `Cc1cccc2cc3c(N)c(C(=O)N4CCOCC4)sc3nc12` as the molecule, how does the Potency read?
Its Potency is 8.2 µM (active).

With `CC(=O)/C(N=Nc1cc(C)ccc1O)=C(\C)O` as the molecule, how does the Potency read?
The Potency was 20.6 µM (active).

`O=c1c2ccccc2sc2ccc(NCCCN3CCOCC3)cc12` was tested. Which Potency did it give?
Its Potency is 23.1 µM (active).
